Measurements as given in the supplement of paper PMC12045047.
Values without a mark were called inactive.

Each molecule was assayed on primary human airway basal cells (HBEC, luciferase-transduced) (assay: proliferation (luciferase bioluminescence) Z score relative to plate mean; higher = more proliferation / more cells, active = 1.96 or more). Settings: donor: 1; 0.5 µM; library: ENZO Libraries; 4 days.
Protocol: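 Primary human bronchial epithelial (airway basal) cells from two donors, lentivirally transduced with pHIV-Luc-ZsGreen, were seeded at 2000 cells/well in 384-well plates in FAD medium with ENZO or Prestwick library compounds and cultured for 4 days. Luciferin was then added and bioluminescence was read as a measure of cell number. Relative light units were converted to Z scores against the plate, and the mean of triplicate wells is reported.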

Row | SMILES | proliferation
1 | COC(=O)C[C@H](NC(=O)[C@H](C)NC(=O)[C@@H](NC(=O)OCc1ccccc1)C(C)C)C(=O)CF | -0.208
2 | C[C@H](NC(=O)[C@@H]1CCCN1C(=O)[C@@H]1CCCN1C(=O)[C@@H](O)[C@H](N)Cc1ccccc1)C(N)=O [Apstatin] | -0.513
3 | CC(C)CC(=O)N[C@H](C(=O)N[C@H](C(=O)N[C@@H](CC(C)C)[C@@H](O)CC(=O)N[C@@H](C)C(=O)N[C@@H](CC(C)C)[C@@H](O)CC(=O)O)C(C)C)C(C)C [Pepstatin A] | 0.161
4 | O=C1Nc2ccccc2/C1=C1/Nc2ccccc2C1=O [Indirubin] | -0.759
5 | NCCCC[C@H](N[C@@H](CCc1ccccc1)C(=O)O)C(=O)N1CCC[C@H]1C(=O)O [Lisinopril] | -0.405
6 | Nc1ccccc1NC(=O)CCCCCCC(=O)Nc1ccccc1 | 0.133
7 | O=c1c(-c2ccc(O)cc2)coc2cc(O)cc(O)c12 [Genistein] | 0.674
8 | O=C(O)CNC(=O)C(CS)Cc1ccccc1 (racemic) [DL-Thiorphan] | 0.124
9 | O=C(O)c1ccnc(C(=O)O)c1 [24-Pyridinedicarboxylic Acid] | 0.171
10 | COCc1cc(O)c(O)c(O)c1-c1c(COC)cc(O)c(O)c1O | -0.578
11 | O=C(O)c1cc(N(Cc2ccccc2O)Cc2cc(O)ccc2O)ccc1O [Lavendustin A] | -0.351
12 | CC1CNc2c(cccc2S(=O)(=O)N[C@@H](CCCNC(=N)N)C(=O)N2CC[C@@H](C)C[C@@H]2C(=O)O)C1 (stereo not given in full) [Argatroban] | 0.0616
13 | CN(C)CCCn1cc(C2=C(c3c[nH]c4ccccc34)C(=O)NC2=O)c2ccccc21 | 2.64 (active)
14 | C=CC(=O)c1ccc2ccccc2c1 | 0.129
15 | Cn1cnc2nc(NCCO)nc(NCc3ccccc3)c21 [Iso-olomoucine] | 0.048
16 | Cc1ccc(C(=O)c2cc(/C=C/C(=O)NO)n(C)c2)cc1 | -0.0732
17 | CCCC(CCC)C(=O)O [Valproic acid] | -0.00583
18 | O=C(O)c1ccc2nc(-c3ccccc3)c(-c3ccccc3)nc2c1 | -0.199
19 | CCCC(CCC)C(=O)NO [Valproic acid hydroxamate] | -0.292
20 | CC(NC(=O)c1ccccc1/N=C/c1c(O)ccc2ccccc12)c1ccccc1 (stereo not given) [Sirtinol] | -0.129

Same assay, conditions: donor: 1; 5 µM; library: ENZO Libraries; 4 days

Row | SMILES | proliferation
21 | COC(=O)C[C@H](NC(=O)[C@H](C)NC(=O)[C@@H](NC(=O)OCc1ccccc1)C(C)C)C(=O)CF | -0.0506
22 | C[C@H](NC(=O)[C@@H]1CCCN1C(=O)[C@@H]1CCCN1C(=O)[C@@H](O)[C@H](N)Cc1ccccc1)C(N)=O [Apstatin] | -0.193
23 | CC(C)CC(=O)N[C@H](C(=O)N[C@H](C(=O)N[C@@H](CC(C)C)[C@@H](O)CC(=O)N[C@@H](C)C(=O)N[C@@H](CC(C)C)[C@@H](O)CC(=O)O)C(C)C)C(C)C [Pepstatin A] | 0.196
24 | O=C1Nc2ccccc2/C1=C1/Nc2ccccc2C1=O [Indirubin] | -1.2
25 | NCCCC[C@H](N[C@@H](CCc1ccccc1)C(=O)O)C(=O)N1CCC[C@H]1C(=O)O [Lisinopril] | 0.0284
26 | Nc1ccccc1NC(=O)CCCCCCC(=O)Nc1ccccc1 | 0.0632
27 | O=c1c(-c2ccc(O)cc2)coc2cc(O)cc(O)c12 [Genistein] | 2.14 (active)
28 | O=C(O)CNC(=O)C(CS)Cc1ccccc1 (racemic) [DL-Thiorphan] | -0.0316
29 | O=C(O)c1ccnc(C(=O)O)c1 [24-Pyridinedicarboxylic Acid] | -0.194
30 | COCc1cc(O)c(O)c(O)c1-c1c(COC)cc(O)c(O)c1O | -0.416
31 | O=C(O)c1cc(N(Cc2ccccc2O)Cc2cc(O)ccc2O)ccc1O [Lavendustin A] | -0.457
32 | CC1CNc2c(cccc2S(=O)(=O)N[C@@H](CCCNC(=N)N)C(=O)N2CC[C@@H](C)C[C@@H]2C(=O)O)C1 (stereo not given in full) [Argatroban] | -0.0211
33 | CN(C)CCCn1cc(C2=C(c3c[nH]c4ccccc34)C(=O)NC2=O)c2ccccc21 | -0.932
34 | C=CC(=O)c1ccc2ccccc2c1 | -0.357
35 | Cn1cnc2nc(NCCO)nc(NCc3ccccc3)c21 [Iso-olomoucine] | 0.096
36 | Cc1ccc(C(=O)c2cc(/C=C/C(=O)NO)n(C)c2)cc1 | -0.0538
37 | CCCC(CCC)C(=O)O [Valproic acid] | -0.171
38 | O=C(O)c1ccc2nc(-c3ccccc3)c(-c3ccccc3)nc2c1 | -0.68
39 | CCCC(CCC)C(=O)NO [Valproic acid hydroxamate] | -0.132
40 | CC(NC(=O)c1ccccc1/N=C/c1c(O)ccc2ccccc12)c1ccccc1 (stereo not given) [Sirtinol] | -0.361
